From PubChem BioAssay come the findings set out here.

The nature of experiment [1]: antimalarial activity against Dd2 strain (AID 2302;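 active means growth inhibition above 50% at the single 2 µM test dose, taken to imply half-maximal potency below 2 µM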;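 further: 0% = DMSO untreated growth and 100% = chloroquine plus artemisinin killed control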). The following applies: P. falciparum Dd2 in RBCs, LDH growth readout, 72 h; at 2 µM; stronger effect = higher value.
Experiment [2] is described as follows: HepG2 cytotoxicity, primary screen, cytotoxicity control for P. falciparum antimalarial project, cell-based, ATP luminescence (AID 2303;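 active means inhibition above 50%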;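 further: 0% = DMSO wells and 100% = digitonin-killed cells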). Particulars: HepG2 viability, 24-48 h, at 10 µM, stronger effect = higher value.
Experiment [3] has as its target L-lactate dehydrogenase (Plasmodium falciparum (isolate CDC / Honduras)) (UniProt Q27743). Briefly: PfLDH activity inhibition – cell lysate, 3D7 strain, counter-screen for P. falciparum growth inhibition project (AID 2304).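 Further: 0% = vehicle and 100% = reference inhibitor.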 The following applies: P. falciparum 3D7 crude extract, LDH APAD/NBT absorbance; at 2 µM; stronger effect = higher value. (In general: Counterscreens check selectivity or assay interference.)

A short description of experiment [4]: inhibition of 3D7 malaria parasite growth – strain 3D7 (AID 2306).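 Further: 0% = DMSO wells and 100% = chloroquine plus artemisinin control wells.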 The following applies: P. falciparum 3D7 erythrocytic growth, LDH absorbance, 72 h; at 2 µM; stronger effect = higher value.
Experiment [5] has as its target Calcium-dependent protein kinase 1 (Plasmodium falciparum (isolate 3D7)) (UniProt P62344). Briefly: PfCDPK1 kinase inhibitors, biochemical, TCAMS library (AID 1159585; cut-off not given, nearly all actives have IC50 up to about 0.98 µM;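 further: inhibitors leave more ATP so luminescence rises with inhibition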). Particulars: recombinant PfCDPK1, Kinase-Glo ATP depletion luminescence. (In general: Kinase-Glo reads ATP consumption through a luciferase reaction.)
The target in experiment [6] is Plasmodium falciparum protein kinase 6 (PK6, PF3D7_1337100) (UniProt Q8IDW1). Put plainly: PfPK6 kinase inhibitors, biochemical, TCAMS library (AID 1159586). Particulars: recombinant PfPK6, Kinase-Glo ATP depletion luminescence.
Sequence of Plasmodium falciparum protein kinase 6 (PK6, PF3D7_1337100) (Q8IDW1 1-305): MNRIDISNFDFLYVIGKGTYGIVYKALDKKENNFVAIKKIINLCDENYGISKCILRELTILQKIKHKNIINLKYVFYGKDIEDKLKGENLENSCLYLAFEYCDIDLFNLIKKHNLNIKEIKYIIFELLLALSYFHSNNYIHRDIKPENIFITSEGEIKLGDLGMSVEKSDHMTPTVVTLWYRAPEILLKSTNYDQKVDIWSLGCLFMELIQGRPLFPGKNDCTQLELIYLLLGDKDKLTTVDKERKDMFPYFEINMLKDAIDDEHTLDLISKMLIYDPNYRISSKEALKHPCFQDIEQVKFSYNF
For experiment [7], the target named is Protein kinase 7 (PK7), Plasmodium falciparum 3D7 (PF3D7_0213400) (UniProt Q7YTF7). Put plainly: inhibition of Plasmodium PK7 catalytic activity – biochemical, TCAMS antimalarial set, Kinase-Glo luminescence (AID 1159587). The following applies: recombinant PfPK7, Kinase-Glo ATP depletion luminescence.
Sequence of Protein kinase 7 (PK7), Plasmodium falciparum 3D7 (PF3D7_0213400) (Q7YTF7 1-343): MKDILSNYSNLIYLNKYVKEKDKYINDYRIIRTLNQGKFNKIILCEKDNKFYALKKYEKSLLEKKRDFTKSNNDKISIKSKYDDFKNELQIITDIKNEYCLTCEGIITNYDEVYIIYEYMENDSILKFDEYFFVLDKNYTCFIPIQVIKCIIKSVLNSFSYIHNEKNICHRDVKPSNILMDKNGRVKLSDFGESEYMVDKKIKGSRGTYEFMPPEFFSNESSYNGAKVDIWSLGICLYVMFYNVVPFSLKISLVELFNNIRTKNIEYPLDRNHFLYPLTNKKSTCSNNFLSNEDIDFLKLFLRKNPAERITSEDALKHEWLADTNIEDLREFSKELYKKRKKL
For experiment [8], the target named is Calcium-dependent protein kinase 4 (Plasmodium falciparum (isolate 3D7)) (UniProt Q8IBS5). Briefly: PfCDPK4 kinase inhibitors, biochemical, TCAMS library (AID 1159588; cut-off not given, nearly all actives have IC50 up to about 0.91 µM). Particulars: recombinant PfCDPK4, Kinase-Glo ATP depletion luminescence.
Sequence of Calcium-dependent protein kinase 4 (Plasmodium falciparum (isolate 3D7)) (Q8IBS5 whole entry, looked up): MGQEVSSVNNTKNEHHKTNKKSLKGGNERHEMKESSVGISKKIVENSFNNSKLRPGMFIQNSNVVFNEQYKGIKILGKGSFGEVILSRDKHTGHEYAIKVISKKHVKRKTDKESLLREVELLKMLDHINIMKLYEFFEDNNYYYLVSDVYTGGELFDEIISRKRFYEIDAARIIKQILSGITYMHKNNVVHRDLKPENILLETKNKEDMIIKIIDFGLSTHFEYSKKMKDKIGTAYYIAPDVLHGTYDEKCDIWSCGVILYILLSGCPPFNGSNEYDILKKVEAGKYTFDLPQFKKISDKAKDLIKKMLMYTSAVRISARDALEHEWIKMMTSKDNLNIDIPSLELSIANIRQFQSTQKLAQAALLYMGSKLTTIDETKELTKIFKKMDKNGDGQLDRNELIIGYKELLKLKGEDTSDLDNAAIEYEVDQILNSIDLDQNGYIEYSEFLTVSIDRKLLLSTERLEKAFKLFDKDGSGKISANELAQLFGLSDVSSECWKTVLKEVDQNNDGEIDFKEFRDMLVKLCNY

Structures are written as SMILES. Unmarked numbers belong to inactive results. For part of these data: Measured potencies and affinities stand elsewhere. Active and inactive are the calls of the source. Unless noted, how the calls were made is not given here.

Sequence of Calcium-dependent protein kinase 1 (Plasmodium falciparum (isolate 3D7)) (P62344 whole entry, looked up): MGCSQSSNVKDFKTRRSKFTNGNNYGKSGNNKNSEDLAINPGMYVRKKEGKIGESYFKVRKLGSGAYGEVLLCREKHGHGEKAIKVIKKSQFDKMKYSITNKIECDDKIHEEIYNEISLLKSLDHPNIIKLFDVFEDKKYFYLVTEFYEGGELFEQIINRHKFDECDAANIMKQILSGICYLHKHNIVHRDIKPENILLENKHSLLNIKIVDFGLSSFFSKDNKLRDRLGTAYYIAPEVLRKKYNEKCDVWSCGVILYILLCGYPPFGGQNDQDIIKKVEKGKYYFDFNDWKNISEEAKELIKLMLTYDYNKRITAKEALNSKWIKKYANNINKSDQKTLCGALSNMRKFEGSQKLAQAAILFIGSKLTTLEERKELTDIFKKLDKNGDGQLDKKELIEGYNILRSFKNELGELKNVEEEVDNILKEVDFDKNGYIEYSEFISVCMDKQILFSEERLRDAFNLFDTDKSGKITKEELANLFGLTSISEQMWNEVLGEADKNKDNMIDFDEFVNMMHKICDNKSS
Sequence of L-lactate dehydrogenase (Plasmodium falciparum (isolate CDC / Honduras)) (Q27743 whole entry, looked up): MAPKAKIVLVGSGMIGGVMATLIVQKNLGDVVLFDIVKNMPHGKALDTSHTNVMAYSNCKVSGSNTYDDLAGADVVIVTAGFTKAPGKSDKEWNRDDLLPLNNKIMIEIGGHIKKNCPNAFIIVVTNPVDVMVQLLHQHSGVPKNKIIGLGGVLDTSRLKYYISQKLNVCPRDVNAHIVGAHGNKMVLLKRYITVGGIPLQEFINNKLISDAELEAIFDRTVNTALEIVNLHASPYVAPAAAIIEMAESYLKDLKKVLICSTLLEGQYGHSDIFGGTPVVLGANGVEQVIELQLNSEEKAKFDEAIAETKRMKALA

One may read the inhibition as the change of the read-out against control, counted positive when it falls. As for `CCOc1ccc2nc(C)cc(NN=Cc3ccc(Cl)cc3)c2c1`, the growth inhibition in experiment [1] and in experiment [4] was 100% (active) in each case. Moreover, the inhibition was 0% in experiment [2] and 5% in experiment [3]. The result in experiment [5], in experiment [6], in experiment [7] and in experiment [8] was inactive.

Take `CCC[C@@H]([C@@H](CC1CCCCC1)C(=O)N[C@@H](CCCCNS(C)(=O)=O)C(=O)Nc1nccs1)N(O)C=O`: the figures for the growth inhibition in experiment [1] and in experiment [4] were 74% (active) and 101% (active), respectively. The inhibition is -13% in experiment [2] and -1% in experiment [3]. The result in experiment [5], in experiment [6], in experiment [7] and in experiment [8] was inactive.

Consider `CC(OC(=O)c1ccc(C(=O)NCC2CC2)cc1)C(C)(C)C` (stereo not drawn), for which the growth inhibition in experiment [1] was 86% (active); in experiment [4] it was 93% (active). In addition, the inhibition in experiment [2] is 10%; in experiment [3], -3%. In addition, the outcome in experiment [5], in experiment [6], in experiment [7] and in experiment [8] was inactive.

As to `Cc1cc(Nc2ccncc2)n2nc(C)c(-c3ccccc3Cl)c2n1`, the growth inhibition was 93% (active) in experiment [1] and 99% (active) in experiment [4]. Further, the values for the inhibition in experiment [2] and in experiment [3] were 2% and 4%, respectively. In addition, the outcome in experiment [5], in experiment [6], in experiment [7] and in experiment [8] was inactive.

On to `CCN(CC)CCCC(C)N=C(Nc1ccc(C#N)cc1O)Nc1ccccc1Br` (stereo not drawn), for which the values for the growth inhibition in experiment [1] and in experiment [4] were -2% and 89% (active), respectively. The inhibition in experiment [2] is 4%; in experiment [3], 2%. Moreover, the outcome in experiment [5], in experiment [6], in experiment [7] and in experiment [8] was inactive.

On to `COc1cccc(NC(=O)Nc2ccc(C)c(-c3ccc(C(=O)Nc4ccncc4)cc3)c2)c1`, for which the growth inhibition in experiment [1] was 64% (active); in experiment [4], 99% (active). Besides, the inhibition in experiment [2] was 45%; in experiment [3], 1%. Besides, the outcome in experiment [5], in experiment [6], in experiment [7] and in experiment [8] was inactive.

Turning to `COc1ccccc1C(=O)C1CCCN(C(=O)c2ccccc2C(F)(F)F)C1` (stereo not drawn), the values for the growth inhibition in experiment [1] and in experiment [4] were 84% (active) and 91% (active), respectively. In addition, the inhibition in experiment [2] is -9%; in experiment [3] it was -4%. The outcome in experiment [5], in experiment [6], in experiment [7] and in experiment [8] was inactive.

On to `CCCCN(CCCC)CCC(O)C(=Cc1ccc(Cl)cc1Cl)c1ccc(C(F)(F)F)cc1N` (stereo not drawn), for which the figures for the growth inhibition in experiment [1] and in experiment [4] were 99% (active) and 100% (active), respectively. In addition, the inhibition in experiment [2] is -9%; in experiment [3], 1%. The outcome in experiment [5], in experiment [6], in experiment [7] and in experiment [8] was inactive.

With `CCOC(=O)NOC(C(=O)O)c1ccccc1` (stereo not drawn), the growth inhibition in experiment [1] was 17%; in experiment [4], 99% (active). The inhibition in experiment [2] was 4%; in experiment [3] it was -1%. Further, the result in experiment [5], in experiment [6], in experiment [7] and in experiment [8] was inactive.

On to `Cc1ccc2c(OCCN3CCC(Cc4cc5c(cc4F)OCC(=O)N5)CC3)cc(F)cc2n1`, for which the values for the growth inhibition in experiment [1] and in experiment [4] were 71% (active) and 100% (active), respectively. Further, the inhibition in experiment [2] was 27%; in experiment [3], 3%. Also, the outcome in experiment [5], in experiment [6], in experiment [7] and in experiment [8] was inactive.

`COc1ccccc1NC(=O)Nc1ccc(-c2cccc(-c3nc4ccccc4[nH]3)c2)cc1`: the growth inhibition is 25% in experiment [1] and 101% (active) in experiment [4]. Also, the figures for the inhibition in experiment [2] and in experiment [3] were 42% and 0%, respectively. In addition, the result in experiment [5], in experiment [6], in experiment [7] and in experiment [8] was inactive.

With `CCN(CC)CCN(Cc1ccc(-c2ccc(C(F)(F)F)cc2)cc1)C(=O)Cn1c(CCc2cccc(F)c2F)nc(=O)c2ccc(C(F)(F)F)cc21`, the growth inhibition in experiment [1] was 55% (active); in experiment [4] it was 99% (active). Moreover, the inhibition in experiment [2] was 19%; in experiment [3], -2%. Also, the outcome in experiment [5], in experiment [6], in experiment [7] and in experiment [8] was inactive.

Turning to `Cc1ccc(Cc2c(N)nc3nc(N)nc(N)c3c2C)cc1`, the growth inhibition is 8% in experiment [1] and 95% (active) in experiment [4]. Further, the inhibition was 59% (active) in experiment [2] and 4% in experiment [3]. The outcome in experiment [5], in experiment [6], in experiment [7] and in experiment [8] was inactive.

In the case of `Cc1cc(C2CCN(CCCCNC(=O)c3ccc(NC(=O)c4ccc(Cl)cc4)cc3)CC2)c(C)cc1OCc1ccncc1`, the growth inhibition in experiment [1] is 92% (active); in experiment [4], 100% (active). Moreover, the inhibition in experiment [2] was 33%; in experiment [3], 6%. Further, the result in experiment [5], in experiment [6], in experiment [7] and in experiment [8] was inactive.

Turning to `CN1CCN=C1c1ccc(NC(=O)Nc2ccc(C3=NCCN3C)cc2)cc1`, the growth inhibition in experiment [1] was 69% (active); in experiment [4], 85% (active). The values for the inhibition in experiment [2] and in experiment [3] were 7% and -1%, respectively. The result in experiment [5], in experiment [6], in experiment [7] and in experiment [8] was inactive.

`CCOC(=O)NC1=NC(C)(C)N(OCc2cccc3c2ccc2ccccc23)C(NC(=O)OCC)=N1`: the growth inhibition in experiment [1] is 3%; in experiment [4] it was 98% (active). The inhibition in experiment [2] is 3%; in experiment [3], 4%. Moreover, the result in experiment [5], in experiment [6], in experiment [7] and in experiment [8] was inactive.

Turning to `CC(C)CNc1c2c(nc3cnn(-c4c5c(nc6cn[nH]c46)CCCC5)c13)CCCC2`, the growth inhibition in experiment [1] was -2%; in experiment [4], 100% (active). Moreover, the inhibition in experiment [2] was 7%; in experiment [3] it was -5%. Further, the result in experiment [5], in experiment [6], in experiment [7] and in experiment [8] was inactive.

For `CCc1cccc(C)c1-n1nc(-c2cc(C(C)(C)C)oc2C)cc1N`, the growth inhibition in experiment [1] and in experiment [4] was 95% (active) each time. Also, the inhibition in experiment [2] is 4%; in experiment [3], 5%. For the same compound, the result in experiment [5], in experiment [6], in experiment [7] and in experiment [8] was inactive.

On to `CCOCCCNc1sc(S(=O)(=O)c2ccccc2)nc1S(=O)(=O)c1ccc(C)cc1`, for which the growth inhibition in experiment [1] was 87% (active); in experiment [4], 96% (active). The inhibition in experiment [2] is -8%; in experiment [3], 1%. Moreover, the outcome in experiment [5], in experiment [6], in experiment [7] and in experiment [8] was inactive.

As to `CCCCCCN1CCC(NCc2cccc3ccccc23)CC1`, the growth inhibition was 12% in experiment [1] and 95% (active) in experiment [4]. Also, the inhibition in experiment [2] was 21%; in experiment [3] it was 0%. The result in experiment [5], in experiment [6], in experiment [7] and in experiment [8] was inactive.

As to `CCC(C)NC(=O)Nc1ccc(-c2cccc(-c3nc4ccccc4[nH]3)c2)cc1` (stereo not drawn), the growth inhibition in experiment [1] is 37%; in experiment [4], 94% (active). Also, the inhibition in experiment [2] was 41%; in experiment [3], 7%. Moreover, the result in experiment [5], in experiment [6], in experiment [7] and in experiment [8] was inactive.
